The source of these data is PubChem BioAssay (NCI).

The panel holds about 83,000 compounds, 20% with a hit somewhere; the sample as a whole holds those more often.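 96-well plates, one dose, 48 hours. Percent growth reported; active if below 10.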 A number with no mark means an inactive call. Calls of active or inactive are those of the source.

Experiment in all cases: NCI-60 one-dose screen, 48 h (100 = growth as untreated, 0 = no growth, -100 = all killed)
Settings in all cases: 10 µM unless noted

Assay [1] concerns SK-MEL-2 melanoma.
Assay [2] relates to EKVX NSCLC.
For assay [3], the system named is SN12C renal.
For assay [4], the system named is UO-31 renal.
Assay [5] concerns TK-10 renal.
The test system of assay [6] is ACHN renal.
Assay [7] relates to CAKI-1 renal.
Assay [8] relates to A498 renal.
In assay [9] the test system is CCRF-CEM leukemia.
Assay [10] deals with MOLT-4 leukemia.

For the compound `CC1(C)CC[C@]23CC[C@]4(C)[C@H](CC[C@@H]5[C@@]6(C)C/C(=C/c7ccncc7)C(=O)C(C)(C)[C@@H]6CC[C@]54C)[C@H]2[C@H]1OC3=O`, the growth in [1] is 29.5% [100 µM]; in assay [2], 85.5% [100 µM]; in assay [3], 65.6% [100 µM]; in [4] it was 91.8% [100 µM]; in [5], 51.5% [100 µM]; in assay [6], 43.9% [100 µM]. Further, the growth in [7] is 50.8% [100 µM]; in [8] it was 58.6% [100 µM]; in assay [9], 79.3% [100 µM]; in assay [10], 69.1% [100 µM].
Turning to `ClC1=C(Cl)C(Cl)=C(Cl)C1=Cc1ccccc1`, the growth in assay [1] was -28% (active); in [2], -4.72% (active); in assay [3] it was -57% (active); in assay [4], -87.1% (active); in assay [5], -36.3% (active); in assay [6], -35.5% (active). Besides, the growth in [7] was -37.9% (active); in [8], -74.1% (active); in assay [9], 8.52% (active); in assay [10] it was 2.93% (active).
As to `CC(C)[N+](C)(C)CC(O)COc1cccc2ccccc12` (stereo not given), the growth was 104% in [1]; 101% in assay [2]; 103% in assay [3]; 76.4% in assay [4]; 111% in assay [5]; 101% in [6]. Moreover, the growth in assay [7] was 102%; in [8], 92.9%; in [9], 88.1%; in [10], 109%.
For the compound `O=C1CN(Cc2ccc(C(=O)NO)cc2)C(=O)[C@@H](Cc2ccccc2)N1`, the growth was 112% in assay [1]; 98.9% in [2]; 102% in assay [3]; 92.9% in assay [4]; 106% in assay [5]; 103% in assay [6]. Also, the growth in assay [7] is 94.1%; in assay [8], 94.7%; in assay [9], 105%; in assay [10], 101%.
Regarding `CCCC[C@@H](C=O)NC(=O)[C@H](CC(C)C)NC(=O)[C@H](CC(C)C)NC(=O)OCc1ccccc1`, the growth in assay [1] is 13.4%; in assay [2] it was -14.2% (active); in assay [3], 2.11% (active); in assay [4], 23.8%; in assay [5], -20.2% (active); in [6] it was 25.3%. The growth was 4.61% (active) in [7], -47.6% (active) in assay [8], -26.5% (active) in assay [9] and -11.7% (active) in assay [10].
For the compound `C=C(C)[C@@H]1CC[C@]2(C)[C@H](CC=C3[C@@H]4[C@@H](C)[C@H](C)CC[C@]4(C(N)=O)CC[C@]32C)[C@@]1(C)CCC#N`, the growth is -62.5% [100 µM] (active) in [1]; 11.8% [100 µM] in [2]; -75.7% [100 µM] (active) in assay [3]; -91.5% [100 µM] (active) in assay [4]; -10.2% [100 µM] (active) in assay [5]; -1.6% [100 µM] (active) in assay [6]. Further, the growth in assay [7] was 6.4% [100 µM] (active); in [8], -33.6% [100 µM] (active); in assay [9], -7.62% [100 µM] (active); in assay [10], -1.01% [100 µM] (active).
For `CSc1nc2sc3cc(Cl)c(Cl)cc3n2c(=N)c1C#N`, the growth in assay [1] is 102%; in [2], 80.1%; in assay [3] it was 98.4%; in assay [4], 69.3%; in assay [5] it was 121%; in assay [6], 117%. For the same compound, the growth in [7] is 87.9%; in assay [8], 116%; in assay [9], 107%; in [10], 95.5%.
As for `CC1(C)CC(=O)c2c(ccc(C(=O)C[C@@H](N)CO)c2N)O1`, the growth in assay [1] was 9.07% (active); in assay [2], 80.7%; in assay [3] it was 14.8%; in assay [4] it was 25.1%; in assay [5], 61.4%; in assay [6], 36.3%. For the same compound, the growth in assay [7] is 4.82% (active); in assay [8], -70.4% (active); in [9], 13%; in assay [10] it was 21%.
Regarding `CC(=O)O.CC(=O)O.O.[Fe]`, the growth in [1] was 109%; in [2], 147%; in assay [3], 95.2%; in [4] it was 89%; in assay [5] it was 105%; in [6], 107%. The growth in assay [7] is 130%; in assay [8], 89.8%; in [9], 131%; in assay [10], 116%.
Consider `CCOC(=O)n1cc(C2=C(c3ccc(OC)c(OC)c3)COC2=O)c2ccccc21`, for which the growth in assay [1] is 62.1%; in assay [2] it was 51.5%; in assay [3], 18.5%; in [4] it was 26.5%; in [5], 53.7%; in [6], 23.1%. The growth in assay [7] is 23.6%; in [8] it was -25.3% (active); in assay [9] it was 17.6%; in assay [10], 11.6%.
Regarding `COc1ccc(C(=O)c2nccc3cc(OC)c(OC)cc23)cc1OC`, the growth is 108% in [1]; 90.1% in [2]; 72.1% in [3]; 82.8% in [4]; 132% in assay [5]; 91.7% in assay [6]. Also, the growth was 75.8% in [7], 64.6% in assay [8], 132% in assay [9] and 103% in assay [10].
Regarding `CCCCCCSc1ncnc2nc[nH]c12`, the growth is 105% in assay [1]; 83.6% in assay [2]; 92.4% in assay [3]; 64.7% in assay [4]; 103% in assay [5]; 96.8% in [6]. Moreover, the growth was 95.9% in assay [7], 95.2% in [8], 101% in assay [9] and 84.7% in [10].
Take `CS(=O)(=O)c1cccnn1`: the growth was 98.8% in assay [1]; 76.9% in assay [2]; 89.1% in assay [3]; 79.9% in [4]; 109% in [5]; 97.7% in assay [6]. Moreover, the growth in [7] was 73.6%; in assay [8] it was 66.7%; in assay [9], 84.9%; in [10], 132%.
